# Measurements published in the supplement of paper PMC4022240.
# ± gives the standard deviation.
# T1: HaloTag-ATRX ADD domain (163-292)
# T1 chain: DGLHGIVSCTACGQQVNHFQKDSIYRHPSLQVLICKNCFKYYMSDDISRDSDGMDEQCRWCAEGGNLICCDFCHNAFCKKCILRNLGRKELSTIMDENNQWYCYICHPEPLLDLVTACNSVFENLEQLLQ
# Columns and labels:
# Experiment in all cases: peptide microarray binding signal (635 nm), min-max normalized on array (fraction of array maximum); higher = stronger binding
# Conditions in all cases: peptide region: H3 5-17
# [1] = target: T1, HaloTag-ATRX ADD domain (163-292)
# Outline: (§1)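 Arrays carried histone 13-mer peptide–cellulose conjugates printed in triplicate on nitrocellulose alongside a Cy3 tracer. After overnight blocking at 4°C, they were incubated for 1 h at 4°C with biotin-labelled HaloTag reader fusions (10 nM to 1 μM) plus streptavidin-Alexa Fluor 647, or with rabbit histone antibodies (1:10,000 to 1:2,000) plus anti-rabbit Alexa 647. Scanning on an Axon GenePix 4000B used 635 nm for signal and 532 nm for misprints. The binding signal reported is each triplicate's mean spot intensity after per-library min-max scaling.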
# [2] = target: HaloTag-ING2 PHD (mouse Ing2 200-280)
# Outline: as §1
# [3] = target: anti-H3K4me3 antibody ab8580
# Outline: as §1
# [4] = target: anti-H3K9me3 antibody ab8898
# Outline: as §1
# [5] = peptide modifications: H3K9me1 H3T11ph, binder concentration: 1:2,000 dilution
# [6] = peptide modifications: H3K9me1 H3T11ph, binder concentration: 1:10,000 dilution
# [7] = peptide modifications: H3K9me2, binder concentration: 1:2,000 dilution
# [8] = peptide modifications: H3K9me2, binder concentration: 1:10,000 dilution
# [9] = peptide modifications: H3K9me2 H3K14ac, binder concentration: 1:2,000 dilution
# [10] = peptide modifications: H3K9me2 H3K14ac, binder concentration: 1:10,000 dilution
# [11] = peptide modifications: H3K9me2 H3K14me1, binder concentration: 1:2,000 dilution
# [12] = peptide modifications: H3K9me2 H3K14me1, binder concentration: 1:10,000 dilution
# [13] = peptide modifications: H3K9me2 H3K14me2, binder concentration: 1:2,000 dilution
# [14] = peptide modifications: H3K9me2 H3K14me2, binder concentration: 1:10,000 dilution
# [15] = peptide modifications: H3K9me2 H3K14me3, binder concentration: 1:2,000 dilution
# [16] = peptide modifications: H3K9me2 H3K14me3, binder concentration: 1:10,000 dilution
# [17] = peptide modifications: H3K9me2 H3S10ph, binder concentration: 1:2,000 dilution
# [18] = peptide modifications: H3K9me2 H3S10ph, binder concentration: 1:10,000 dilution
# [19] = peptide modifications: H3K9me2 H3T11ph, binder concentration: 1:2,000 dilution
# [20] = peptide modifications: H3K9me2 H3T11ph, binder concentration: 1:10,000 dilution
# [21] = peptide modifications: H3K9me3, binder concentration: 1:2,000 dilution
# [22] = peptide modifications: H3K9me3, binder concentration: 1:10,000 dilution
# [23] = peptide modifications: H3K9me3 H3K14ac, binder concentration: 1:2,000 dilution
# [24] = peptide modifications: H3K9me3 H3K14ac, binder concentration: 1:10,000 dilution
binder,measurement,setting,value
QTARKSTGGKAPR [H3 5-17 Q T A R Kme S Tph G G K A P R],peptide microarray binding signal,"[1]; peptide modifications: H3K9me1 H3T11ph, binder concentration: 50 nM",0.00179 ± 4.4e-05
same,peptide microarray binding signal,"[1]; peptide modifications: H3K9me1 H3T11ph, binder concentration: 500 nM",0.003 ± 0.00011
same,peptide microarray binding signal,"[2]; peptide modifications: H3K9me1 H3T11ph, binder concentration: 10 nM",0.002208 ± 2.2e-05
same,peptide microarray binding signal,"[2]; peptide modifications: H3K9me1 H3T11ph, binder concentration: 100 nM",0.00524 ± 0.00071
same,peptide microarray binding signal,[3]; [5],0.000396 ± 4.2e-05
same,peptide microarray binding signal,[3]; [6],0.000285 ± 3.1e-06
same,peptide microarray binding signal,[4]; [5],0.00856 ± 0.0022
same,peptide microarray binding signal,[4]; [6],0.00208 ± 5.1e-05
QTARKSTGGKAPR [H3 5-17 Q T A R Kme2 S T G G K A P R],peptide microarray binding signal,"[1]; peptide modifications: H3K9me2, binder concentration: 50 nM",0.0133 ± 0.0071
same,peptide microarray binding signal,"[1]; peptide modifications: H3K9me2, binder concentration: 500 nM",0.0011 ± 2.1e-05
same,peptide microarray binding signal,"[2]; peptide modifications: H3K9me2, binder concentration: 10 nM",0.00334 ± 9.6e-05
same,peptide microarray binding signal,"[2]; peptide modifications: H3K9me2, binder concentration: 100 nM",0.00248 ± 8.6e-05
same,peptide microarray binding signal,[3]; [7],0.00583 ± 0.0036
same,peptide microarray binding signal,[3]; [8],0.0112 ± 0.0032
same,peptide microarray binding signal,[4]; [7],0.00489 ± 0.0019
same,peptide microarray binding signal,[4]; [8],0.003 ± 0.00036
QTARKSTGGKAPR [H3 5-17 Q T A R Kme2 S T G G Kac A P R],peptide microarray binding signal,"[1]; peptide modifications: H3K9me2 H3K14ac, binder concentration: 50 nM",0.002382 ± 1.1e-05
same,peptide microarray binding signal,"[1]; peptide modifications: H3K9me2 H3K14ac, binder concentration: 500 nM",0.0103 ± 0.00014
same,peptide microarray binding signal,"[2]; peptide modifications: H3K9me2 H3K14ac, binder concentration: 10 nM",0.0115 ± 0.001
same,peptide microarray binding signal,"[2]; peptide modifications: H3K9me2 H3K14ac, binder concentration: 100 nM",0.00886 ± 0.0033
same,peptide microarray binding signal,[3]; [9],0.00225 ± 0.00054
same,peptide microarray binding signal,[3]; [10],0.00228 ± 0.00034
same,peptide microarray binding signal,[4]; [9],0.0906 ± 0.0013
same,peptide microarray binding signal,[4]; [10],0.0371 ± 0.015
QTARKSTGGKAPR [H3 5-17 Q T A R Kme2 S T G G Kme A P R],peptide microarray binding signal,"[1]; peptide modifications: H3K9me2 H3K14me1, binder concentration: 50 nM",0.00589 ± 7.1e-05
same,peptide microarray binding signal,"[1]; peptide modifications: H3K9me2 H3K14me1, binder concentration: 500 nM",0.015 ± 0.0013
same,peptide microarray binding signal,"[2]; peptide modifications: H3K9me2 H3K14me1, binder concentration: 10 nM",0.00812 ± 0.00048
same,peptide microarray binding signal,"[2]; peptide modifications: H3K9me2 H3K14me1, binder concentration: 100 nM",0.0359 ± 0.0037
same,peptide microarray binding signal,[3]; [11],0.00455 ± 0.00086
same,peptide microarray binding signal,[3]; [12],0.00365 ± 0.00015
same,peptide microarray binding signal,[4]; [11],0.217 ± 0.078
same,peptide microarray binding signal,[4]; [12],0.0891 ± 0.021
QTARKSTGGKAPR [H3 5-17 Q T A R Kme2 S T G G Kme2 A P R],peptide microarray binding signal,"[1]; peptide modifications: H3K9me2 H3K14me2, binder concentration: 50 nM",0.00555 ± 0.0003
same,peptide microarray binding signal,"[1]; peptide modifications: H3K9me2 H3K14me2, binder concentration: 500 nM",0.011 ± 0.00059
same,peptide microarray binding signal,"[2]; peptide modifications: H3K9me2 H3K14me2, binder concentration: 10 nM",0.00937 ± 0.00041
same,peptide microarray binding signal,"[2]; peptide modifications: H3K9me2 H3K14me2, binder concentration: 100 nM",0.00999 ± 0.0011
same,peptide microarray binding signal,[3]; [13],0.00672 ± 0.00077
same,peptide microarray binding signal,[3]; [14],0.00496 ± 0.00056
same,peptide microarray binding signal,[4]; [13],0.175 ± 0.021
same,peptide microarray binding signal,[4]; [14],0.0735 ± 0.0023
QTARKSTGGKAPR [H3 5-17 Q T A R Kme2 S T G G Kme3 A P R],peptide microarray binding signal,"[1]; peptide modifications: H3K9me2 H3K14me3, binder concentration: 50 nM",0.00301 ± 0.00046
same,peptide microarray binding signal,"[1]; peptide modifications: H3K9me2 H3K14me3, binder concentration: 500 nM",0.002 ± 0.00021
same,peptide microarray binding signal,"[2]; peptide modifications: H3K9me2 H3K14me3, binder concentration: 10 nM",0.00143 ± 1.7e-05
same,peptide microarray binding signal,"[2]; peptide modifications: H3K9me2 H3K14me3, binder concentration: 100 nM",0.00106 ± 3e-05
same,peptide microarray binding signal,[3]; [15],0.00126 ± 0.00029
same,peptide microarray binding signal,[3]; [16],0.00405 ± 0.0015
same,peptide microarray binding signal,[4]; [15],0.00464 ± 0.0015
same,peptide microarray binding signal,[4]; [16],0.00646 ± 0.0028
QTARKSTGGKAPR [H3 5-17 Q T A R Kme2 Sph T G G K A P R],peptide microarray binding signal,"[1]; peptide modifications: H3K9me2 H3S10ph, binder concentration: 50 nM",0.00806 ± 0.00056
same,peptide microarray binding signal,"[1]; peptide modifications: H3K9me2 H3S10ph, binder concentration: 500 nM",0.0147 ± 0.00082
same,peptide microarray binding signal,"[2]; peptide modifications: H3K9me2 H3S10ph, binder concentration: 10 nM",0.03 ± 0.0049
same,peptide microarray binding signal,"[2]; peptide modifications: H3K9me2 H3S10ph, binder concentration: 100 nM",0.0527 ± 0.017
same,peptide microarray binding signal,[3]; [17],0.0068 ± 0.00063
same,peptide microarray binding signal,[3]; [18],0.00639 ± 0.00076
same,peptide microarray binding signal,[4]; [17],0.193 ± 0.067
same,peptide microarray binding signal,[4]; [18],0.0868 ± 0.021
QTARKSTGGKAPR [H3 5-17 Q T A R Kme2 S Tph G G K A P R],peptide microarray binding signal,"[1]; peptide modifications: H3K9me2 H3T11ph, binder concentration: 50 nM",0.00201 ± 3.7e-05
same,peptide microarray binding signal,"[1]; peptide modifications: H3K9me2 H3T11ph, binder concentration: 500 nM",0.00319 ± 6.5e-05
same,peptide microarray binding signal,"[2]; peptide modifications: H3K9me2 H3T11ph, binder concentration: 10 nM",0.0031 ± 7.8e-05
same,peptide microarray binding signal,"[2]; peptide modifications: H3K9me2 H3T11ph, binder concentration: 100 nM",0.0022 ± 3.7e-05
same,peptide microarray binding signal,[3]; [19],0.000396 ± 7e-06
same,peptide microarray binding signal,[3]; [20],0.000799 ± 8.3e-06
same,peptide microarray binding signal,[4]; [19],0.0382 ± 0.01
same,peptide microarray binding signal,[4]; [20],0.0291 ± 0.0025
QTARKSTGGKAPR [H3 5-17 Q T A R Kme3 S T G G K A P R],peptide microarray binding signal,"[1]; peptide modifications: H3K9me3, binder concentration: 50 nM",0.00411 ± 0.00036
same,peptide microarray binding signal,"[1]; peptide modifications: H3K9me3, binder concentration: 500 nM",0.00362 ± 0.00095
same,peptide microarray binding signal,"[2]; peptide modifications: H3K9me3, binder concentration: 10 nM",0.00448 ± 6.1e-05
same,peptide microarray binding signal,"[2]; peptide modifications: H3K9me3, binder concentration: 100 nM",0.002126 ± 2.1e-05
same,peptide microarray binding signal,[3]; [21],0.00266 ± 0.00033
same,peptide microarray binding signal,[3]; [22],0.00519 ± 0.00032
same,peptide microarray binding signal,[4]; [21],0.00814 ± 0.0004
same,peptide microarray binding signal,[4]; [22],0.0129 ± 0.0011
QTARKSTGGKAPR [H3 5-17 Q T A R Kme3 S T G G Kac A P R],peptide microarray binding signal,"[1]; peptide modifications: H3K9me3 H3K14ac, binder concentration: 50 nM",0.005862 ± 5.4e-05
same,peptide microarray binding signal,"[1]; peptide modifications: H3K9me3 H3K14ac, binder concentration: 500 nM",0.0246 ± 0.0026
same,peptide microarray binding signal,"[2]; peptide modifications: H3K9me3 H3K14ac, binder concentration: 10 nM",0.0279 ± 0.0021
same,peptide microarray binding signal,"[2]; peptide modifications: H3K9me3 H3K14ac, binder concentration: 100 nM",0.0183 ± 0.013
same,peptide microarray binding signal,[3]; [23],0.0646 ± 0.051
same,peptide microarray binding signal,[3]; [24],0.089 ± 0.042
same,peptide microarray binding signal,[4]; [23],0.781 ± 0.051
same,peptide microarray binding signal,[4]; [24],0.939 ± 0.11
